Unmarked numbers belong to inactive results. Inconclusive results are not listed. A call without a number means that no potency is given here. Active and inactive are the calls of the source. Unless noted, the call rests on the fitted dose curve; in most records, active means well fitted curve in the direction sought with a large enough effect; inconclusive means small, poorly fitted or top-dose-only effect, or another doubt; inactive means no such curve, though single readings can be large; an effect the other way counts as inactive or inconclusive.
What was measured:
[1] = Cell Viability - BJ (AID 421; calls by dose curve;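 further: potency means the concentration at half of the fitted maximal effect; cells exposed to compound for 40 hours at 37 °C before readout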); conditions: BJ fibroblast viability, qHTS
In short: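 Quantitative HTS: ATP depletion in BJ cells after 40 hr compound exposure in complete culture medium, detected with CellTiter-Glo; AC50 from standard Hill fits.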

[2] = Cell Viability - Jurkat (AID 426;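 active means dose-dependent loss of cell ATP signal giving a full or clear fitted curve, ranked by lower potency value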;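 further: potency means the concentration at half of the fitted maximal effect; cells exposed to compound for 40 hours at 37 °C before ATP read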); conditions: qHTS
In short: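 Seed 5000 Jurkat E6-1 cells/well; add compound; incubate 40 hr at 37 °C; add CellTiter-Glo; wait 20 min at room temperature; read luminescence. Fit concentration-response with Hill equation for AC50.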

[3] = Cell Viability - Hek293 (AID 427;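 active means compounds whose dose-response curve shows a full or clear partial loss of cell viability, called from curve shape rather than a numeric limit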;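 further: potency means the concentration at half of the fitted maximal effect; cells exposed to compound for 40 hours at 37 °C before reading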); conditions: qHTS
In short: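 AC50 values derive from Hill-modelled concentration-response of ATP-based luminescence, normalized between DMSO-only and 100 uM tamoxifen controls. Cells were exposed in complete culture medium for 40 hr at 37 °C before detection.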

[4] = Cell Viability - HepG2 (AID 433; calls by dose curve;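 further: potency means the concentration at half of the fitted maximal effect; cells exposed to compound for 40 hours; potency for ATP loss meaning cytotoxicity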); conditions: qHTS
In short: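 Cytotoxicity read as ATP loss (CellTiter-Glo luminescence) after 40 hr compound exposure of HepG2, 1500 cells/well, 37 °C. AC50 by Hill equation; 0% set by DMSO, 100% inhibition by 100 uM tamoxifen.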

[5] = Cell Viability - MRC5 (AID 434; calls by dose curve;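 further: potency means the concentration at half of the fitted maximal effect; cells exposed to compound for 40 hours at 37 °C; potency reflects cytotoxicity seen as loss of intracellular ATP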); conditions: MRC5 lung fibroblast viability, qHTS
In short: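 qHTS cytotoxicity in human lung fibroblast MRC5 cells; 40 hr treatment, 37 °C; cellular ATP by luciferase luminescence; DMSO = 0%, 100 uM tamoxifen = 100% inhibition; Hill-fit AC50.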

[6] = Cell Viability - SK-N-SH (AID 435; calls by dose curve; further: potency means the concentration at half of the fitted maximal effect); conditions: SK-N-SH neuroblastoma cell viability qHTS
In short: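 qHTS cytotoxicity: CellTiter-Glo ATP luminescence after 40 h compound exposure of human neuroblastoma SK-N-SH cells at 37 °C. AC50 derived by Hill-equation fitting, with DMSO as basal and 100 uM tamoxifen as full inhibition.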

[7] = target: Mitogen-activated protein kinase 10 (Mus musculus) (UniProt Q61831); assay: JNK3 AlphaScreen Assay (AID 530; active means well fitted curve in either direction with a large enough effect, not every such curve was filed as active;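 further: kinase came from lysate of stimulated human HepG2 cells; signal reports phosphorylation of biotinylated GST-cJun 1-79 at Ser73 with 10 µM ATP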); conditions: JNK3 lysate, c-Jun phosphorylation; series mostly up to 57.1 µM
In short: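 Room-temperature AlphaScreen kinase assay; pre-activated HepG2 lysate as JNK3 source, biotin-GST-cJun(1-79) substrate, 10 uM ATP, compound 15 min preincubation.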

[8] = Cell Viability - N2a (AID 540); conditions: N2a mouse neuroblastoma cell viability; activity change, negative = cytotoxicity: at 92.2 µM (top of the series); further: nearly all actives have a fitted effect of over 45% in size
In short: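 First, 1500 N2a cells per well incubate 5 hr at 37 °C; next, compounds are added and incubated 40 hr at 37 °C; finally CellTiter-Glo is added and luminescence read after 20 min, with AC50 derived by Hill modeling.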

[9] = Cell Viability - NIH 3T3 (AID 541); conditions: NIH 3T3 cell viability, qHTS; activity change, negative = cytotoxicity: at 92.2 µM (top of the series);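 further: cells exposed to compound for 40 hours; nearly all actives have a fitted effect of over 25% in size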
In short: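 AC50 values reflect concentration-dependent loss of intracellular ATP in NIH 3T3 cells after 40 hr treatment in complete culture medium, quantified by luciferase-based luminescence.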

[10] = Cell Viability - HUV-EC-C (AID 542); conditions: HUV-EC-C endothelial cell viability, qHTS; series mostly up to 92.2 µM;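 further: cells exposed to compound for 40 hours; nearly all actives have a fitted effect of over 35% in size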
In short: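 Decrease in cellular ATP, quantified by luciferase luminescence, reflects toxicity in normal human vascular endothelial HUV-EC-C cells given compound for 40 hr in complete culture medium. Values are AC50s from concentration-response curves.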

[11] = Cell Viability - SH-SY5Y (AID 544); conditions: SH-SY5Y neuroblastoma cell viability; viability change, negative = cytotoxic: at 92.2 µM (top of the series);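 further: cells exposed to compound for 40 hours; nearly all actives have a fitted effect of over 55% in size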; further: potency means the concentration at half of the fitted maximal effect
In short: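 Cytotoxicity is scored as a concentration-dependent fall in intracellular ATP in human SH-SY5Y cells treated 40 hr in complete culture medium. Potency is expressed as AC50 from a Hill equation fit.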

[12] = Cell Viability - Renal Proximal Tubule (AID 545); conditions: renal proximal tubule cells viability, primary cells of rat origin; series mostly up to 91.7 µM;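 further: cells exposed to compound for 40 hours; nearly all actives have a fitted effect of over 40% in size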
In short: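 Viability taken as intracellular ATP (CellTiter-Glo luminescence) after 40 hr, 37 °C compound treatment of primary proximal tubule cells from rat kidney, 1000 cells/well; Hill-equation fits of qHTS concentration-response data gave AC50.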

[13] = Cell Viability - Mesenchymal (AID 546); conditions: mesenchymal cells viability, qHTS; series mostly up to 91.7 µM;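 further: cells exposed to compound for 40 hours before reading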
In short: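 AC50 values reflect the drop in intracellular ATP in a human kidney mesenchymal line derived from normal glomeruli. Treatment lasts 40 hr at 37 °C in complete medium, and the signal comes from CellTiter-Glo luminescence.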

[14] = Cellular Toxicity (caspase-3) HepG2 (AID 654); conditions: HepG2 caspase-3 activation, luminescence; series mostly up to 92.2 µM;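 further: cells exposed to compound for 16 hours before reading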
In short: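 qHTS, HepG2, 1500 cells/well, complete medium; cpd 16 h 37 °C; Caspase-Glo 3/7, 20 min RT; lum. Norm: DMSO vs 100 uM tamoxifen; AC50 Hill fit.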

[15] = Cellular Toxicity (caspase-3) HUV-EC-C (AID 656); conditions: HUV-EC-C cells, caspase-3 activation (apoptosis), vehicle = 0, 100 µM tamoxifen = 100%; series mostly up to 92.2 µM
In short: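 Luminescent Caspase-Glo 3/7 readout after 16 h, 37 °C compound exposure of HUV-EC-C endothelial cells, 1000 per well, complete medium. AC50 derived by Hill fitting, with DMSO as baseline and 100 uM tamoxifen as full activation.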

[16] = Cellular Toxicity (caspase-3) SHSY5Y (AID 657); conditions: SH-SY5Y caspase-3 activation, DMSO zero, 10 µM staurosporine = 100%; series mostly up to 91.7 µM
In short: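 Luminescent Caspase-Glo 3/7 read-out, 1 hr room temperature, follows 16 hours of compound treatment of SH-SY5Y cells at 37 °C. Normalization: DMSO basal, 10 uM staurosporine as 100%; AC50 values from Hill-equation concentration-response fits.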

[17] = Cellular Toxicity (caspase-3) MRC-5 (AID 659); conditions: MRC-5 cells, luminescence, normalized: DMSO 0%, 10 µM staurosporine 100%; series mostly up to 91.7 µM
In short: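 Concentration-dependent caspase 3/7 activation is measured in human normal lung fibroblasts (MRC-5) following 16-hour treatment. AC50 values come from standard Hill-equation modeling of luminescence normalized to DMSO and 10 uM staurosporine.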

[18] = Cell Viability - H-4-II-E (AID 543); conditions: H-4-II-E rat hepatoma viability; series mostly up to 92.2 µM;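 further: cells exposed to compound for 40 hours; nearly all actives have a fitted effect of over 35% in size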
In short: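 Here, cytotoxicity is measured in the rat hepatoma line H-4-II-E as loss of intracellular ATP after 40 hr compound treatment, detected by luciferase luminescence.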

[19] = Cellular Toxicity (caspase-3) Jurkat (AID 655); conditions: Jurkat caspase-3 activation, luminescence; caspase-3 activation: at 92.2 µM (top of the series), DMSO = 0%, tamoxifen = 100%;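 further: cells exposed to compound for 16 h at 37 °C before reading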
In short: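 Luminescent Caspase-Glo 3/7 read-out (20 min, room temperature) after 16 h compound treatment at 37 C of 5000 Jurkat cells per well. AC50 derived by Hill-equation fitting, scaled between DMSO basal and 100 uM tamoxifen stimulation.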

[20] = Cellular Toxicity (caspase-3) BJ (AID 658); conditions: BJ fibroblasts, luminescence, normalized: DMSO 0%, staurosporine 100%; series mostly up to 91.7 µM
In short: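 Readout: Caspase-Glo 3/7 luminescence increase in BJ cells after 16 hr treatment at 37 °C. Staurosporine and tamoxifen served as positive controls; AC50 values came from Hill modelling of data normalized to DMSO and 10 uM staurosporine.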

| SMILES | Potency [1] [µM] | Potency [2] [µM] | Potency [3] [µM] | Potency [4] [µM] | Potency [5] [µM] | Potency [6] [µM] | outcome [7] | activity change, negative = cytotoxicity [8] [%] | Potency [9] | Potency [10] | Potency [11] | Potency [12] | Potency [13] | Potency [14] | outcome [15] | outcome [16] | outcome [17] | Potency [18] | caspase-3 activation [19] [%] | outcome [20] |
| --- | --- | --- | --- | --- | --- | --- | --- | --- | --- | --- | --- | --- | --- | --- | --- | --- | --- | --- | --- | --- |
| O=C1OC(=O)c2c(Cl)c(Cl)c(Cl)c(Cl)c21 | > 92 | > 92 | > 92 | > 92 | > 92 | > 92 | inactive | 4.39 | inactive | inactive | inactive | inactive | inactive | inactive | inactive | inactive | inactive |  |  |  |
| Nc1cc([N+](=O)[O-])ccc1C(=O)O | > 92 | > 92 | > 92 | > 92 | > 92 | > 92 | inactive | 7.91 |  | inactive | inactive | inactive | inactive | inactive | inactive | inactive | inactive | inactive | -2.73 | inactive |
| C/C=C(/C)C#N | > 92 | > 92 | > 92 | > 92 | > 92 | > 92 | inactive | -3.64 | inactive | inactive | inactive |  | inactive | inactive | inactive |  | inactive | inactive | 1.22 | inactive |
| Cc1ccc2nc(-c3ccc(N)cc3)sc2c1S(=O)(=O)O | > 92 | > 92 | > 92 | > 92 | > 92 | > 92 | inactive | 3.3 |  | inactive | inactive | inactive | inactive | inactive | inactive | inactive | inactive | inactive | -10.6 | inactive |
| N#CCc1ccccc1[N+](=O)[O-] | > 92 | > 92 | > 92 | > 92 | > 92 | > 92 | inactive | -1.71 | inactive | inactive |  | inactive | inactive | inactive |  | inactive | inactive |  | 1.28 | inactive |
| O=C1OC(=O)c2cc([N+](=O)[O-])ccc21 | > 92 | > 92 | > 92 | > 92 | > 92 | > 92 | inactive | -2.26 | inactive | inactive | inactive | inactive | inactive | inactive | inactive | inactive | inactive |  | -2.27 |  |
| Cc1cccc(Br)c1 | > 92 | > 92 | > 92 | > 92 | > 92 | > 92 | inactive | -13.7 | inactive | inactive | inactive | inactive | inactive | inactive | inactive | inactive |  |  |  | inactive |
| C=CC(=O)OCCCC | > 92 | > 92 | > 92 | > 92 | > 92 | > 92 | inactive | 10.3 | inactive | inactive | inactive | inactive |  | inactive | inactive | inactive | inactive |  | 0.501 | inactive |
| CCCOCC(C)O (stereo unspecified) | > 92 | > 92 | > 92 | > 92 | > 92 | > 92 | inactive | -5.54 | inactive | inactive |  | inactive | inactive | inactive | inactive | inactive | inactive | inactive | 3.45 | inactive |
| CC(=O)c1nccs1 | > 92 | > 92 | > 92 | > 92 | > 92 | > 92 | inactive | 2.98 | inactive | inactive | inactive | inactive | inactive | inactive | inactive | inactive | inactive |  | 0.174 | inactive |
| O=C1C=CCCC1 | > 92 | > 92 | > 92 | > 92 | > 92 | > 92 | inactive | 3.2 | inactive | inactive | inactive |  | inactive | inactive | inactive | inactive | inactive | inactive |  | inactive |
| CCCCCCC(=O)O | > 92 | > 92 | > 92 | > 92 | > 92 | > 92 | inactive | -3.74 | inactive | inactive | inactive | inactive | inactive | inactive | inactive | inactive | inactive |  | 0.927 | inactive |
| O=C(O)c1cc(Cl)cc(Cl)c1 | > 92 | > 92 | > 92 | > 92 | > 92 | > 92 | inactive | -1.73 | inactive | inactive | inactive | inactive | inactive | inactive | inactive | inactive |  |  | -1.52 | inactive |
| CC(=O)OCc1ccco1 | > 92 | > 92 | > 92 | > 92 | > 92 | > 92 | inactive | -7.42 |  | inactive | 31.6 µM (active) | inactive | inactive | inactive | inactive | inactive | inactive | inactive | 13.6 |  |
| O=Cc1c(Cl)cccc1Cl | > 92 | > 92 | > 92 | > 92 | > 92 | > 92 | inactive | -16.5 |  | inactive | inactive | inactive | inactive | inactive | inactive | inactive | inactive | inactive |  |  |
